Source: PubChem BioAssay AID1851 (National Center for Advancing Translational Sciences (NCATS), 2009)
About 5,700 (36%) of roughly 16,000 compounds were called active. Roughly 24% stayed inconclusive and do not appear here. The call rests on the fitted dose curve; in most records, active means well fitted curve in the direction sought with a large enough effect; inconclusive means small, poorly fitted or top-dose-only effect, or effect the other way; inactive means no such curve, though single readings can be large or run the other way. The list shows a part of the results.

Biological target: Cytochrome P450 1A2 (Homo sapiens) (UniProt P05177)
Assay: Cytochrome panel assay with activity outcomes
Settings: recombinant CYP, pro-luciferin dealkylation, luminescence, p450-cyp1a2; series mostly up to 57.1 µM
On the % scale 0 is the no-effect control and ±100 the full control effect.

Cytochrome P450 1A2 (Homo sapiens), sequence (P05177 whole entry, looked up): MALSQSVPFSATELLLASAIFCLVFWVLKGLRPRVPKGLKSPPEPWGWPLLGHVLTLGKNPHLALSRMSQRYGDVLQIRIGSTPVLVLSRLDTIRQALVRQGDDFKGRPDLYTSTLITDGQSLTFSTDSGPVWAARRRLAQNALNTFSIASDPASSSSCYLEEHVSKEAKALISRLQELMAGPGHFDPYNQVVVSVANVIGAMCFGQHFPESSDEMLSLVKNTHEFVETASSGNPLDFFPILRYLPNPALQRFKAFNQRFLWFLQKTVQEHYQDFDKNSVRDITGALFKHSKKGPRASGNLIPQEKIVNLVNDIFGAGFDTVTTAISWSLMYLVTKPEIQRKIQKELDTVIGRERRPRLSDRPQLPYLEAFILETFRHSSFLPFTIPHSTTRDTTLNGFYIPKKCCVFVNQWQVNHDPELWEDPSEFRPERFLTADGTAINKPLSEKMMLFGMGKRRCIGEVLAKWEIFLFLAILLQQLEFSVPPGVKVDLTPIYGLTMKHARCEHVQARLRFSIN

| SMILES | activity, negative = inhibition | AC50 |
| --- | --- | --- |
| COc1ccccc1N1CCN(CCCNc2cc(=O)n(C)c(=O)n2C)CC1 | – | inactive |
| CCn1nc(C(=O)Nc2ccccc2C)c(Cl)c1Cl | – | 1260 nM (active) |
| CCOc1ccc2nc3cc(N=Nc4ccc(N)nc4N)ccc3c(N)c2c1 | – | 794 nM (active) |
| COc1ccccc1CNc1ncnc2ccc(-c3ccc(C(=O)N(C)C)cc3)cc12 | – | 12600 nM (active) |
| Fc1ccc(Nc2ncnc3ccc(-c4ccoc4)cc23)cc1 | – | 1000 nM (active) |
| CS(=O)(=O)c1nc(-c2ccccc2)cc(-c2ccccc2)c1C#N | – | 891 nM (active) |
| CCC(C)(C(=O)NC1CCCC1)N(Cc1ccco1)C(=O)c1ccccn1 (stereo unspecified) | – | inactive |
| CCOC(=O)C[C@@H](C(=O)OCC)[C@@H]1CCCCC1=O | -6.2% [at 11.4 µM] (inactive) | – |
| COC(=O)[C@H]1C[C@@H]1[C@H](NC(=O)Oc1ccc(F)cc1)c1ccccc1 | – | 1000 nM (active) |
| Cc1ccc(C(=O)N/C(=C\c2ccc([N+](=O)[O-])cc2)C(=O)NCCc2ccccc2)cc1 | – | inactive |
| N#Cc1sc2nc(-c3cccs3)cc(-c3ccc(Cl)cc3)c2c1N | – | 1260 nM (active) |
| COCC(=O)N1CCC2(CCCN(c3cccc(-c4ccccc4)c3)C2)CC1 | – | 15800 nM (active) |
| CN1CCN(CC(O)c2ccccc2)CC1 (stereo unspecified) | – | inactive |
| COc1ccc(NS(=O)(=O)c2ccc(I)cc2)cc1N1CCN(C)CC1 | – | inactive |
| Cc1cc(Cl)nc2ccc(Cc3ccc4nc(Cl)cc(C)c4c3)cc12 | -13.2% [at 2.29 µM] (inactive) | – |
| N#Cc1ccc(C(=O)Nc2ccc(N3CCN(C(=O)c4ccco4)CC3)cc2)c(F)c1 | – | inactive |
| CC(C)NC[C@H](O)COc1cccc2ccccc12 | – | 200 nM (active) |
| COc1nnc(OC)c2ccccc12 | – | 2510 nM (active) |
| COc1ccccc1OCCn1cc(C(=O)c2ccco2)c2ccccc21 | – | 2510 nM (active) |
| CC(C)N(Cc1ccccc1)S(=O)(=O)c1n[nH]c(C(C)(C)C)n1 | 2.16% [at 11.4 µM] (inactive) | – |
| CCCS(=O)(=O)N1CCCC(C(=O)N2CCN(C(=O)OCC)CC2)C1 (stereo unspecified) | – | 10000 nM (active) |
| COc1ccc(-n2c(=O)c(C)nc3cncnc32)cc1 | – | inactive |
| Cc1cnc(CNc2nc(-c3ccc4c(c3)OCO4)nc3ccccc23)cn1 | – | 2000 nM (active) |
| CCCN1C(=O)/C(=C/c2ccc(C)s2)SC1=Nc1ccc(OC)cc1 | – | 11200 nM (active) |

| SMILES | activity, negative = inhibition | AC50 |
| --- | --- | --- |
| COc1cccc(N=c2oc3c(C)ncc(CO)c3cc2C(N)=O)c1 | – | 4470 nM (active) |
| O=C(Nc1ccc(F)cc1)c1cc(S(=O)(=O)N2CCCCC2)cs1 | – | 17800 nM (active) |
| C=CCOc1ccc(CNC(C)(C)CO)cc1OC | – | inactive |
| CN(CCCNC(=O)c1cccn2c(=O)c3ccccc3nc12)Cc1ccccc1 | – | 14100 nM (active) |
| CC(=O)c1ccc(OC(=O)C2c3ccccc3Oc3ccccc32)cc1 | – | 4470 nM (active) |
| COc1ccc(NC(=O)N2CC3(CCN(C(=O)c4cccn4C)CC3)C2)cc1 | – | inactive |
| CCOC(=O)c1ccc(NC(=O)C2(c3ccc(OC)cc3)CCOCC2)cc1 | – | inactive |
| Cc1cccc(CNc2ncncc2-c2cccnc2)c1 | – | 794 nM (active) |
| COc1cnc(-c2ccccc2)nc1Oc1cccc(C)c1 | – | 3160 nM (active) |
| COc1ccc(C2C3=C(CC(C)(C)CC3=O)Oc3ncn(CC(C)C)c(=N)c32)cc1 (stereo unspecified) | – | inactive |
| Cc1ccc(OCCCOc2cccc3cccnc23)cc1C | – | 2820 nM (active) |
| CCc1ccc(/C=C\C(=O)N2CCc3ccccc3C2)cc1 | – | 14100 nM (active) |
| CC(C)(C)CC(C)(C)c1ccc(OCOCCOCCO)c(Cc2cc(C(C)(C)CC(C)(C)C)cc(Cc3cc(C(C)(C)CC(C)(C)C)ccc3OCOCCOCCO)c2OCOCCOCCO)c1 | – | inactive |
| O=C(c1cc(C(F)(F)F)cc(C(F)(F)F)c1)N1CCC2(CC1)CCN(c1ccccn1)CC2 | – | inactive |
| CS(=O)(=O)N1CCC2(CC1)CN(c1ncccn1)C2 | – | inactive |
| COc1ccc(-n2c(CNC(=O)c3cc(OC)c(OC)c(OC)c3)n[nH]c2=S)cc1 | – | inactive |
| ClC(Cl)(Cl)C(N1CCN(c2ccccc2)CC1)N1CCN(c2ccccc2)CC1 | -14.9% [at 2.29 µM] (inactive) | – |
| COCCNc1nc(-c2c(C)noc2C)nc2ccccc12 | – | 126 nM (active) |
| Cc1noc(C)c1-c1ccc2ncnc(N3CCN(C)CC3)c2c1 | – | 12600 nM (active) |
| CCNc1ncc2nc(-c3cccs3)c(=O)n(Cc3cccs3)c2n1 | – | 1260 nM (active) |
| C=C(C)[C@H]1CC=C(C)/C(=N/NC(=O)CNc2ccccc2OC)C1 | – | 15800 nM (active) |
| Cc1ccc(-n2ncc3c(=O)n(CC(=O)NCC4CCCO4)cnc32)cc1 (stereo unspecified) | – | inactive |
| O=C(CSc1nnc(-c2ccco2)n1-c1ccccc1)NCc1ccco1 | – | inactive |
| CN(C)CCn1nnnc1SCC1=C(C(=O)O)N2C(=O)[C@@H](NC(=O)Cc3csc(N)n3)[C@@H]2SC1 | -6.52% [at 25.6 µM] (inactive) | – |

| SMILES | activity, negative = inhibition | AC50 |
| --- | --- | --- |
| Cc1ccc(N[C@H](c2ccccc2)c2ccc3cccnc3c2O)cc1 | -24.5% [at 2.29 µM] (inactive) | – |
| Clc1ccc(C(c2ccc(Cl)cc2)n2cc[n+](C[C@@H](OCc3ccc(Cl)cc3Cl)c3ccc(Cl)cc3Cl)c2)cc1 | – | 31600 nM (active) |
| C=CC[n+]1c(-c2ccc(C)cc2)csc1NNC(=O)Nc1ccccc1 | – | 10000 nM (active) |
| O=C(O)CSSCC(=O)O | -2.44% [at 11.4 µM] (inactive) | – |
| C(/C=C\c1ccccc1)=Nc1ccc2c(c1)Cc1ccccc1-2 | – | 398 nM (active) |
| O=C(O)/C=C/C(=O)Nc1ccc(F)cc1F | – | inactive |
| COc1ccc(OC)c2c(=S)c3ccccc3[nH]c12 | – | 63.1 nM (active) |
| CC(C/C=N/NC(=O)COc1cc(Cl)ccc1Cl)c1ccccc1 (stereo unspecified) | – | 562 nM (active) |
| Cc1ccc(-c2cccc(OC(=O)c3ccccc3F)c2)cc1 | – | 1260 nM (active) |
| COCC(=O)N1CCC[C@@]2(CCN(Cc3ccccc3OC)C2)C1 | – | inactive |
| CCc1nnc(NC(=O)CSc2ncnc3c2cnn3-c2ccc(OC)cc2)s1 | – | inactive |
| COC(=O)[C@@]1(Cc2ccccc2)[C@H]2c3cc(C(=O)N4CCCC4)n(Cc4ccc(C(F)(F)F)nc4)c3C[C@H]2CN1C(=O)c1ccccc1 | – | inactive |
| CCOC(=O)c1c(-c2ccccc2)nc2ccccn12 | – | 1120 nM (active) |
| CCOC(=O)N1CCN(C(=O)CN(C)S(=O)(=O)c2ccc3c(c2)C(C)(C)C(=O)N3C)CC1 | – | inactive |
| C#C[C@@]1(OC(C)=O)CC[C@@H]2[C@@H]3CCC4=C[C@@H](OC(C)=O)CC[C@H]4[C@H]3CC[C@]21C | – | inactive |
| CCCCCCCCCCCCCCC/C=C\[C@H](O)[C@@H](NC(=O)CCCCCCCCCCCCC)OC (tested in a mixture with another compound) | – | inactive |
| COC(Cn1c(C)c(C(C)=O)c(C(C)=O)c1C)OC | – | inactive |
| N[C@@H](C(=O)O)c1ccc(C(=O)O)c(C(=O)O)c1 | – | inactive |
| CC(C)NC[C@H](O)c1ccc2ccccc2c1 | – | 12600 nM (active) |
| COC(=O)N1CCC2(CCCN(C(=O)Nc3ccccc3)C2)CC1 | – | inactive |
| CNc1nc(-c2ccccc2CN(C)C)nc2ccccc12 | – | 3160 nM (active) |
| COC(=O)c1ccccc1NC(=O)c1ccc(F)cc1 | – | 200 nM (active) |
| CC(C)c1ccccc1S(=O)c1ccccc1C(C)(C)O (stereo unspecified) | -10.7% [at 2.29 µM] (inactive) | – |
| COC(=O)[C@@]1(Cc2ccc(F)cc2)[C@H]2c3cc(C(=O)N4CCCC4)n(Cc4ccc(Cl)c(C(F)(F)F)c4)c3C[C@H]2CN1C(=O)c1ccccc1 | – | inactive |

| SMILES | activity, negative = inhibition | AC50 |
| --- | --- | --- |
| Cc1[nH]nc(N2CCCCCC2)c1[N+](=O)[O-] | – | 2000 nM (active) |
| O=c1[nH]c(=O)n([C@@H]2C[C@H](O)[C@H](CO)O2)cc1C(F)(F)F | – | inactive |
| CCOC(=O)Cn1c(=O)oc2cc(S(=O)(=O)NCCc3ccc(OCC)c(OCC)c3)ccc21 | – | 12600 nM (active) |
| Cc1cc(C(=O)O)c(=O)[nH]c1C | – | inactive |
| O=C1c2cccc3c(Nc4ccccc4Cl)c([N+](=O)[O-])cc(c23)C(=O)N1CCO | – | 1780 nM (active) |
| CC(=O)c1cccc(NC(=O)CCC2CCCC2)c1 | – | 3550 nM (active) |
| Oc1cc(O)cc(/C=C\c2ccc(O)c(O)c2)c1 | – | 5010 nM (active) |
| Cc1cc(=O)oc(C)c1C(=O)NCCCN1CCN(c2ccc(F)cc2)CC1 | – | inactive |
| Cc1ccc(NC(=O)Nc2ncccc2C)cc1 | – | 3550 nM (active) |
| O=C(c1cccc(F)c1)N1CCC2(CC1)CCN(c1ccccc1)CC2 | – | 15800 nM (active) |
| CC(=O)Nc1ccc(S(=O)(=O)N2CCN(c3nc(NC4CCCC4)c4ccccc4n3)CC2)cc1 | – | inactive |
| Cc1cccc(N/C(=N\S(=O)(=O)c2ccccc2)C(F)(F)F)c1 | – | 14100 nM (active) |
| Cc1ccc(C(=O)c2c[nH]c(C(=O)NCCCN3CCOCC3)c2)cc1 | – | inactive |
| Cn1cccc1C(=O)N1CCC[C@@]2(CCN(C(c3ccccc3)c3ccccc3)C2)C1 | – | 20000 nM (active) |
| Oc1cc2c(cc1O)[C@H](c1ccccc1)CNCC2 | – | inactive |
| COc1cccc(-c2nccc(NCc3cccnc3)n2)c1 | – | 158 nM (active) |
| CSC1=N/C(=C\c2ccc(Br)o2)C(=O)S1 | – | 3550 nM (active) |
| O=c1cnc2cnc(Nc3ccccc3)nc2n1CCc1ccccc1 | – | 3160 nM (active) |
| COc1ccc2[nH]cc(CCNc3ccnc(-c4cccnc4)n3)c2c1 | – | 251 nM (active) |
| COCC(=O)N1CCC2(CCCN(C(=O)Nc3ccccc3)C2)CC1 | – | inactive |
| COc1ccc(CNC(=O)Cc2csc(Nc3nc(=S)[nH]c4ccccc34)n2)cc1 | – | 4470 nM (active) |
| O=c1sc2ccccc2n1CCCOc1ccccc1 | – | 15800 nM (active) |
| CCCCOC1(c2ccccc2)OC(=O)c2ccccc21 (stereo unspecified) | – | inactive |
| N/C(=N\O)c1cn([C@@H]2O[C@@H](CO)[C@H](O)[C@@H]2O)c2ncnc(NO)c12 | -18.7% [at 2.29 µM] (inactive) | – |
